According to the supplement of paper PMC11732987, “Enantioselective OTUD7B fragment discovery through chemoproteomics screening and high-throughput optimisation” (Communications Chemistry, 2025):

Target: COPS5 (UniProt Q92905)
Experiment: log2 ratio of Biotin-Ahx-Ub-VS probe labelling (fragment/DMSO); higher = less target engagement (more negative = stronger competition), active = hit call of the paper (q ≤ 0.05, log2 ratio ≤ -1)
Settings: compound concentration: 200 uM; treatment time: 3 h
Experimental: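 Competitive ABPP in HEK293T cell lysate. Lysates were treated with each chloroacetamide fragment at 200 µM for 3 h, then with Biotin-Ahx-Ub-VS (0.5 µM, 1 h), NeutrAvidin-enriched and analysed by diaPASEF LC-MS/MS. Protein LFQ was median-normalised; average log2 ratio is fragment/DMSO from an unpaired t-test (n=3 treated, n=44 DMSO). Hits: q ≤ 0.05, log2 ratio ≤ -1, unique peptides ≥ 2.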

Sequence of COPS5 (Q92905 whole entry, looked up, the tested form may be a part): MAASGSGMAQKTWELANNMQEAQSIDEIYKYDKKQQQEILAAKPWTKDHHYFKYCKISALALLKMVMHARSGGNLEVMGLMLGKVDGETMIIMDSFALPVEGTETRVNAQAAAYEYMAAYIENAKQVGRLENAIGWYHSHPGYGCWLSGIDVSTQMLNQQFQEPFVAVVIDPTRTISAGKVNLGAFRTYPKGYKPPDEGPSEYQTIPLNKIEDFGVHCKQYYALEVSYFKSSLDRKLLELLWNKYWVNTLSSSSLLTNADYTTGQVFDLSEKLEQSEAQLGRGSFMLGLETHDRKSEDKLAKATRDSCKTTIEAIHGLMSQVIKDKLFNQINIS

log2 ratio of Biotin-Ahx-Ub-VS probe labelling, inactive:
O=C(CCl)N(C1CCCC1)C1CCS(=O)(=O)C1 (stereo not given) -0.0682, O=C(CCl)Nc1cccc(C(=O)N2CCSCC2)c1 -0.111, O=C(CCl)NC1CCCCNC1=O (stereo not given) 0.0739, Cl.Cn1ncc2c1CC(NC(=O)CCl)CC2 (stereo not given) -0.0206, Cc1nc(CN2CCCN(C(=O)CCl)CC2)no1.Cl -0.0569, Cc1n[nH]c(=O)c2c(NC(=O)CCl)oc(C)c12 0.0565, O=C(CCl)Nc1ccc(N2CCCC2=O)cc1 0.31, NC(=O)C(Cc1ccccc1)NC(=O)CCl (stereo not given) 0.0263, Cc1conc1C1CN(C(=O)CCl)C1 0.0369, O=C(CCl)NCc1noc(C2CC2)n1 0.133, COc1ccc(CN(C)C(=O)CCl)cc1 -0.0998, CCC(NC(=O)CCl)c1ccc(Cl)cc1 (stereo not given) 0.193, O=C(CCl)N1CCC(C(=O)N2CCCCCC2)CC1 -0.0587, C[C@H]1CN(C(=O)CCl)CCN1C(=O)c1cnn(C)c1.Cl -0.0598, O=C(CCl)NCc1ccc(N2CCOCC2)nc1 0.0899, Cc1nc(-c2cccc(NC(=O)CCl)c2)cs1 -0.0825, Cl.O=C(CCl)N1CCc2ncncc2C1 -0.0201, O=C(CCl)N1CCc2sccc2C1 -0.455, Cl.O=C(CCl)N[C@H]1C[C@@H](n2cccn2)C1 -0.0476, COc1cccc(CN(C)C(=O)CCl)c1 0.0731, CNC(=O)C1(NC(=O)CCl)CCCCC1 0.00317, N#Cc1ccc(Cl)cc1NC(=O)CCl 0.289, CN1c2ccccc2C(NC(=O)CCl)CS1(=O)=O (stereo not given) 0.318, O=C(CCl)N1CCC(c2noc3cc(F)ccc23)CC1 0.00234, CC(NC(=O)CCl)c1csc(-c2ccccc2)n1.Cl (stereo not given) -0.00417, O=C(CCl)N1CCOC2(CCC2)C1 0.247, O=C(CCl)NC1CCN(C(=O)C2CCCCC2)CC1 -0.188, O=C(CCl)N1CCOC(CCc2ccccc2)C1 (stereo not given) -0.026, Cl.O=C(CCl)NCc1ccnc(Oc2ccccc2F)c1 0.031, O=C(CCl)NCCc1ccc2c(c1)OCCO2 0.0882, Cc1ncc2c(n1)CCN(C(=O)CCl)C2 0.163, O=C(CCl)N1CCC(O)(Cc2ccc(F)cc2)C1 (stereo not given) 0.0199, O=C(CCl)N1CCC(OCc2ccccc2F)CC1 -0.148, C#Cc1cccc(NC(=O)CCl)c1 -0.274, COCC[C@@H](NC(=O)CCl)c1ccccc1 0.222, O=C(CCl)Nc1cccc(NC(=O)c2ccccc2)c1 -0.238, Cc1ccc(CC(CO)CNC(=O)CCl)cc1 (stereo not given) 0.0248, O=C(CCl)N1CCC(C(O)c2ccc(F)cc2)CC1 (stereo not given) -0.113, O=C(CCl)N(Cc1ccsc1)C1CC1 0.054, O=C(CCl)NC(Cn1ccccc1=O)c1ccccc1 (stereo not given) 0.168
